From PubChem BioAssay
Active and inactive are the calls of the source.

Columns and labels:
[1] = small molecules captured by biotinylated probe aFSTL3 – biochemical, small-molecule microarray, fluorescence 635/667, stem cell growth factor project, primary screen (AID 1064); settings: higher = more signal;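 further: measures binding of the biotinylated anti-FSTL3 antibody to printed compounds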
[2] = binders from COS7 lysate, DM2A8 probe, primary screen, torsin A project, cell lysate, small-molecule microarray, fluorescence 635/667 (AID 1065); settings: higher = more signal, COS7 lysate expressing mutant human TOR1A
[3] = small molecules captured by biotinylated probe aFGF2 – biochemical, small-molecule microarray, fluorescence 635/667, stem cell growth factor project, primary screen (AID 1067); settings: higher = more signal;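 further: measures binding of biotinylated aFGF2 protein to printed compounds on slides; z-score merges feature fluorescence and signal-to-noise across triplicate slides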
[4] = small molecules captured by biotinylated probe aFGF10 – biochemical, small-molecule microarray, fluorescence 635/667, stem cell growth factor project, primary screen (AID 1071); settings: higher = more signal;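 further: score merges 667 nm spot intensity and signal to noise from triplicate slides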
[5] = target: Neurogenic locus notch homolog protein 2 (Homo sapiens) (UniProt Q04721); experiment: small molecules binding Notch2 protein – biochemical, small-molecule microarray, 635 nm fluorescence, stem cell growth factors, primary screen (AID 1073); settings: higher = more signal
[6] = target: Pro-neuregulin-1, membrane-bound isoform (Homo sapiens) (UniProt Q02297); experiment: small molecules binding neuregulin-1 protein – biochemical, small-molecule microarray, fluorescence 635/667, psychiatric disease protein project, primary screen (AID 1075); settings: NRG1 binding, 635 nm fluorescence, higher = more signal;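 further: score combines 667 nm spot fluorescence with signal to noise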
[7] = system: Neuregulin-1 EGF-like domain; experiment: small molecules binding NRG1 EGF domain – biochemical, small-molecule microarray, 635 nm fluorescence, primary screen (AID 1081); settings: higher = more signal;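 further: binding of the protein to compounds printed on small-molecule microarray slides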
[8] = FRG1 expression reporter modulators in myotubes – cell-based, C2C12 myotubes, firefly/Renilla luciferase, luminescence, FRG1 inhibition for FSHD, primary screen (AID 1084); settings: FRG1 promoter luciferase, higher = more signal, called active from +8 up or from −8 down
[9] = small molecules captured by biotinylated probe aFST – biochemical, small-molecule microarray, fluorescence 635/667, stem cell growth factor project, primary screen (AID 1086); settings: higher = more signal;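 further: score merges 667 nm fluorescence with signal-to-noise of each printed compound spot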
[10] = binders of probe aHhip on microarray, primary screen, stem cell growth factor project, biochemical, small-molecule microarray, fluorescence 635/667 (AID 1087); settings: higher = more signal;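 further: score merges spot fluorescence at 667nm with spot signal to noise ratio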
[11] = system: PRMT1 (protein arginine N-methyltransferase 1); experiment: small molecules binding arginine methyltransferase PRMT1 – biochemical, small-molecule microarray, 635 nm fluorescence, primary screen (AID 1088); settings: higher = more signal;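 further: binding of Prmt1 protein to compounds spotted on small-molecule microarray slides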
[12] = growth effects on S. cerevisiae YJM789 – YJM789 clinical isolate, OD600, 24 h, basal, primary screen (AID 1089); settings: higher = more signal, called active from +8 up or from −8 down;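 further: growth of clinical yeast isolate S. cerevisiae YJM 789 seeded 1000 cells per well; test concentration not given here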
[13] = S. pombe growth modifiers, basal conditions – strain 972, OD600, 24 h, no modulator, primary screen (AID 1090);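 further: basal condition with compound alone and no growth modifier present; test concentration not given here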; settings: S. pombe 972 growth, higher = more signal, called active from +8 up or from −8 down
[14] = budding yeast growth modifiers under rapamycin – strain BY4716, OD600, 96 h, primary screen (AID 1091); further: test concentration not given here; settings: S. cerevisiae BY4716 + rapamycin, higher = more signal, called active from +8 up or from −8 down
[15] = target: Torsin-1A-interacting protein 2 (Homo sapiens) (UniProt Q8NFQ8); experiment: small molecules binding lysate-expressed LULL1 – cell lysate, human LULL1 lysate, 635/667 nm fluorescence, primary screen (AID 1092); settings: small-molecule microarray, hLULL1 lysate binding, 635 nm fluorescence; higher = more signal;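 further: probe is lysate of COS7 cells overexpressing human LULL1; score merges per-feature 667 nm fluorescence with signal-to-noise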
[16] = optical density change of DRC41 E. coli – strain DRC41, OD650, 24 h, E. coli filamentation project, primary screen (AID 1093);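 further: MC1000 strain lacking acrAB efflux and sulA so SOS filamentation is blocked; test concentration not given here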; settings: E. coli DRC41 growth, higher = more signal, called active from +8 up or from −8 down
[17] = probe aLefty2 binding to arrayed compounds – biochemical, biotinylated probe, 635/667 nm fluorescence, primary screen (AID 1094); settings: small-molecule microarray, higher = more signal;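 further: score merges spot fluorescence near 667 nm with spot signal-to-noise ratio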
[18] = system: Noggin (protein binding on small-molecule microarray); experiment: small molecules binding Noggin protein – biochemical, 635/667 nm fluorescence, primary screen (AID 1095); settings: 635 nm fluorescence, higher = more signal;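 further: score merges 667 nm feature fluorescence with signal to noise over triplicate slides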
[19] = target: Neurogenic locus notch homolog protein 3 (Homo sapiens) (UniProt Q9UM47); experiment: small molecules binding NOTCH3 protein – biochemical, 635/667 nm fluorescence, primary screen (AID 1096); settings: small-molecule microarray, 635 nm fluorescence, higher = more signal
[20] = probe aEGFR binding to arrayed compounds – biochemical, biotinylated probe, 635/667 nm fluorescence, primary screen (AID 1097); settings: small-molecule microarray, higher = more signal;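 further: probe is a biotinylated anti-EGFR antibody binding compounds printed on slides; score combines fluorescence near 667 nm and signal to noise of each spot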

Neurogenic locus notch homolog protein 2 (Homo sapiens), sequence (Q04721 whole entry, looked up, canonical isoform): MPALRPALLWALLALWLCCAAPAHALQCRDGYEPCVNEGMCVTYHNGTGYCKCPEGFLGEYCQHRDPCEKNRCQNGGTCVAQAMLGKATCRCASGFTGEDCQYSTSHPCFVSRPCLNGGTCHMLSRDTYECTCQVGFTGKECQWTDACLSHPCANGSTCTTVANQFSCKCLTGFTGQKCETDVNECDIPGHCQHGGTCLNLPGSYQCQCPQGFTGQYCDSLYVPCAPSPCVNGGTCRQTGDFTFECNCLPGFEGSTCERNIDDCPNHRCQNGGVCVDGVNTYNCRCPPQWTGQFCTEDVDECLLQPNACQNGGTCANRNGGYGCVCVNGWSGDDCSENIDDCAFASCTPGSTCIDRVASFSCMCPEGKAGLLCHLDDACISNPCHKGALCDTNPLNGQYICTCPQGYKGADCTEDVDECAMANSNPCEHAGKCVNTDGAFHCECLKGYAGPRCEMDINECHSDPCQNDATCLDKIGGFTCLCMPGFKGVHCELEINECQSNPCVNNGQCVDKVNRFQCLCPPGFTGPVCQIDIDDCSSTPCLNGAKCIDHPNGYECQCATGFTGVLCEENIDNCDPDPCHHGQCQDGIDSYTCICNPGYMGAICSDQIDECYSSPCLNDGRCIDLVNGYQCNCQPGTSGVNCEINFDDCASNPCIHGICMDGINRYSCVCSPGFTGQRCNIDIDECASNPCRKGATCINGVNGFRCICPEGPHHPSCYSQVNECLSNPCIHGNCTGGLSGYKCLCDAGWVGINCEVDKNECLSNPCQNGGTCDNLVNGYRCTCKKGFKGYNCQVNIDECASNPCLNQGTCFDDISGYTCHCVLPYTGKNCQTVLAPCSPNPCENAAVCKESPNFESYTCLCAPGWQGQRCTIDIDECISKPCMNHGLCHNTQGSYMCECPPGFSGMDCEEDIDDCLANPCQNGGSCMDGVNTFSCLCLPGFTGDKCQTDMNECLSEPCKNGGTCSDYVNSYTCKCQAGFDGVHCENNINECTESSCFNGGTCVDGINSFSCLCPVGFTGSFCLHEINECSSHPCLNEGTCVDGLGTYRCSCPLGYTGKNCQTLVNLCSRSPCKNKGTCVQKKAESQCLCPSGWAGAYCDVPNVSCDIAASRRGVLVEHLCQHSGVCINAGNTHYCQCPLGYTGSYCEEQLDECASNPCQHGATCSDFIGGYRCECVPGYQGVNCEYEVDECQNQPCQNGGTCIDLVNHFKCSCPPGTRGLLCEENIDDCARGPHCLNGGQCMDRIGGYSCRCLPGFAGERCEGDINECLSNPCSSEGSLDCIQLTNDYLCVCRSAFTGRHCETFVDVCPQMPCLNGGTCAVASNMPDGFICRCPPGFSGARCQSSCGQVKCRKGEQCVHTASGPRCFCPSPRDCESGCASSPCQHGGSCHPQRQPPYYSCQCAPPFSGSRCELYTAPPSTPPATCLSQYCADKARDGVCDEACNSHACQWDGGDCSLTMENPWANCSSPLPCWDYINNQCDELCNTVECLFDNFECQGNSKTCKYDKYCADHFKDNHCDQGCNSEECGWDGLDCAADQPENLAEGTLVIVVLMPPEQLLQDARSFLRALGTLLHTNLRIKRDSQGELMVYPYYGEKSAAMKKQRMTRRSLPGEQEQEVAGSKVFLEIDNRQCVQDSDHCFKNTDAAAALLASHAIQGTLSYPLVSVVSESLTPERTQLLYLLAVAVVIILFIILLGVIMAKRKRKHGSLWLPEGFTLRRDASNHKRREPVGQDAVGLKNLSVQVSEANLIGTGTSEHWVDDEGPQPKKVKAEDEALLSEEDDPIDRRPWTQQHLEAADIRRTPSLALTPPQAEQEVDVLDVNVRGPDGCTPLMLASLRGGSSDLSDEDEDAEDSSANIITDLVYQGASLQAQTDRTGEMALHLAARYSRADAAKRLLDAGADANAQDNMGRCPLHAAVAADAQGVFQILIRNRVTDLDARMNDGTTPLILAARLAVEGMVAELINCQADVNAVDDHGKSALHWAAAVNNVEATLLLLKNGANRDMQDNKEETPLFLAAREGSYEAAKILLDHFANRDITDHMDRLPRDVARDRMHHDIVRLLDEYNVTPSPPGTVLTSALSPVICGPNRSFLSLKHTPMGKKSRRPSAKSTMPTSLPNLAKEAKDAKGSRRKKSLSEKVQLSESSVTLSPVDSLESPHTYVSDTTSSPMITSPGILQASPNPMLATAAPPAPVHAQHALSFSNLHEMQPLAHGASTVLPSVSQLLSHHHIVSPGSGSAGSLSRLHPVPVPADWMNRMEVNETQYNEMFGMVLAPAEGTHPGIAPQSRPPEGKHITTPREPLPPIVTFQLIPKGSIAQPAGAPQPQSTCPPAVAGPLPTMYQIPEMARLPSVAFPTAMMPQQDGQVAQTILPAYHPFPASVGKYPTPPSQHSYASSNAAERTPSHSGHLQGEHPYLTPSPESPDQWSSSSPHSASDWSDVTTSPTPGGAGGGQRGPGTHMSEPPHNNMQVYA
Neurogenic locus notch homolog protein 3 (Homo sapiens), sequence (Q9UM47 whole entry, looked up): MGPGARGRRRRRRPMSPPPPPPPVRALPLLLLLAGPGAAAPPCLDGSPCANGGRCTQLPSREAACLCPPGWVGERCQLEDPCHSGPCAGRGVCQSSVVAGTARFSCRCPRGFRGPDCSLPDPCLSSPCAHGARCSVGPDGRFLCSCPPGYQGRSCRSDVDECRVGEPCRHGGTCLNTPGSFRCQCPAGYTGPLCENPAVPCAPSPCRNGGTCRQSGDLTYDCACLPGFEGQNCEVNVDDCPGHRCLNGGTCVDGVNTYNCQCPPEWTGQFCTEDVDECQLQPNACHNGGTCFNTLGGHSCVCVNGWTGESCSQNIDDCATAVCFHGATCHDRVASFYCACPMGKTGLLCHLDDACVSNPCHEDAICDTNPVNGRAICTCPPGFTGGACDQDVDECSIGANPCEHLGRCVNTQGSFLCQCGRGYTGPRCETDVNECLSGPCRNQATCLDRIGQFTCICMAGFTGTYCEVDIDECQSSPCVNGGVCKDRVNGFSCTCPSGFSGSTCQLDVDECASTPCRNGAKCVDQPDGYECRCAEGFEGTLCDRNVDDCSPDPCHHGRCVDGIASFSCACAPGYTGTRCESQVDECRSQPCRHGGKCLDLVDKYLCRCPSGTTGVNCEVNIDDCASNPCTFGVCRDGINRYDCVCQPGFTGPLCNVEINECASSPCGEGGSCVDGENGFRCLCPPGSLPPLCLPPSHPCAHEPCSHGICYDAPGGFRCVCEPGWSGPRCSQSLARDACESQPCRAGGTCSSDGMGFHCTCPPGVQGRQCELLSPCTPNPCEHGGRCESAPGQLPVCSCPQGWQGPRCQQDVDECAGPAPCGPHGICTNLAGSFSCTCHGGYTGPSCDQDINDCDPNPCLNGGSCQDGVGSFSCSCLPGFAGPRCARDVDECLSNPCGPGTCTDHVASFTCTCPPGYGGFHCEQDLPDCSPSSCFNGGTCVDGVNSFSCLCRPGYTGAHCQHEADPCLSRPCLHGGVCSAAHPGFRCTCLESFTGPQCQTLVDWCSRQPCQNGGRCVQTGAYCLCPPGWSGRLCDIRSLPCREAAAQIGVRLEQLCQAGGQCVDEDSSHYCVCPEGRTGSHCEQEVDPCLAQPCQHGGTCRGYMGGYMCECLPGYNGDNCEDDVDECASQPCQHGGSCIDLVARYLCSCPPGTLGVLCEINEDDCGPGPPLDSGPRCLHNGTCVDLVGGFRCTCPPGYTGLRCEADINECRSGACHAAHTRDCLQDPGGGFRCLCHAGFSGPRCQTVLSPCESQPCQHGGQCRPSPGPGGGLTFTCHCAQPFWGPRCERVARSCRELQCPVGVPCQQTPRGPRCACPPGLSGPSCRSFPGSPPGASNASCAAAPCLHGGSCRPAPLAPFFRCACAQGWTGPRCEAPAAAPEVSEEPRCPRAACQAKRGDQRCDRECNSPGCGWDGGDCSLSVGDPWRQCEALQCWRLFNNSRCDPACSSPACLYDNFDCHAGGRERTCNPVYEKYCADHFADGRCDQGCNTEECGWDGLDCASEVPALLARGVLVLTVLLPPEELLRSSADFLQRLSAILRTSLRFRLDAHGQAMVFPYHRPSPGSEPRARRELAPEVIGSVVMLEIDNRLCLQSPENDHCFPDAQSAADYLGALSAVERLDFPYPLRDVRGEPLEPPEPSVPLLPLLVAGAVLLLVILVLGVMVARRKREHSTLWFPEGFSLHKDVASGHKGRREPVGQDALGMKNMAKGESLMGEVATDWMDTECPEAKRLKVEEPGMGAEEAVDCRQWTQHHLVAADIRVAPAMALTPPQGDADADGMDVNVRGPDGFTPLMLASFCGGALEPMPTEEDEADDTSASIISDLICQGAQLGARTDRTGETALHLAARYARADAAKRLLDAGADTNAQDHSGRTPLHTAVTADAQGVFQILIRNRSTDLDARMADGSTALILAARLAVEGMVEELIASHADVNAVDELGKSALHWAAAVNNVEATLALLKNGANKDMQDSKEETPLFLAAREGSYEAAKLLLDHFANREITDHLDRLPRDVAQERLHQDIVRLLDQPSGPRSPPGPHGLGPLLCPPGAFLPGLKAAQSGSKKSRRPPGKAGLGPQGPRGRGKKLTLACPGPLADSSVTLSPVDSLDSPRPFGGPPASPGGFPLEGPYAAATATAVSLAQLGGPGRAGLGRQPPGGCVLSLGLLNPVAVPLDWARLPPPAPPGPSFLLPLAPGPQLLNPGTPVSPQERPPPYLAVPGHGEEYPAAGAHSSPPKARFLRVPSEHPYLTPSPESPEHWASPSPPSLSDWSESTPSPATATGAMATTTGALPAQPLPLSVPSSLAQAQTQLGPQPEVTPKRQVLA

Row | SMILES | composite z-score [1] | composite z-score [2] | composite z-score [3] | composite z-score [4] | composite z-score [5] | composite z-score [6] | composite z-score [7] | z-score [8] | composite z-score [9] | composite z-score [10] | composite z-score [11] | z-score [12] | z-score [13] | z-score [14] | composite z-score [15] | z-score [16] | composite z-score [17] | composite z-score [18] | composite z-score [19] | composite z-score [20]
1 | C=CCNC(=O)[C@H]1[C@@H]2C(=O)O[C@@H](c3ccccc3)[C@@H](c3ccccc3)N2[C@@H](c2ccc(OCCO)cc2)[C@]12C(=O)N(C(=O)OCCOC)c1ccc(C#CC3=CCCCC3)cc12 | -0.0822 | 0.967 | -0.0711 | 1.13 | 0.844 | 1.43 | 1.28 | -0.974 (inactive) | 0.344 | -0.0296 | 1.55 | 0.573 (inactive) | 0.656 (inactive) | 2.97 (inactive) | 2.76 | 1.89 (inactive) | -0.0477 | 0.826 | 1.09 | -0.0237
2 | O=C1O[C@@H](c2ccccc2)[C@@H](c2ccccc2)N2[C@@H](c3ccc(O)cc3)[C@]3(C(=O)Nc4ccc(C#CC5(O)CCCCCC5)cc43)[C@@H](C(=O)N3CCN(c4ncccn4)CC3)[C@H]12 | -0.381 | 0.0262 | 0.0011 | 0.349 | 0.609 | 1.6 | 1.22 | -0.0311 (inactive) | 0.204 | -0.0994 | 1.34 | 0.979 (inactive) | 0.37 (inactive) | 0.924 (inactive) | 2.75 | 1.52 (inactive) | -0.114 | 0.864 | 0.886 | -0.0399
3 | Cc1ccc(S[C@]2(C(=O)NCc3ccccc3)CC(=O)N(C3Cc4ccccc4C3)[C@@H]2c2ccc(CO)cc2I)cc1 | -0.0093 | 0.247 | -0.123 | -0.257 | -0.312 | 1.64 | -0.185 | -1.73 (inactive) | -0.134 | -0.246 | 1.19 | -2.5 (inactive) | -1.73 (inactive) | 0.199 (inactive) | 2.11 | 3.17 (inactive) | -0.165 | -0.508 | -0.288 | -0.135
4 | C[C@@]1([C@@H](NC(=O)c2cccs2)c2ccc(-c3ccccc3)cc2)C[C@H]1C1CCCCC1 | -0.11 | -1.29 | -0.428 | -0.376 | -0.41 | 0.783 | -0.253 | 2.66 (inactive) | -0.232 | -0.523 | -1.61 | 1.53 (inactive) | -0.584 (inactive) | -0.578 (inactive) | 2.95 | -0.474 (inactive) | -0.288 | -0.786 | -1.31 | -0.239
5 | O=C1N(Cc2ccccc2)c2ccccc2[C@H]2OC(c3ccc(OCCCO)cc3)=N[C@@]12CCS(=O)(=O)c1ccccc1 | 0.149 | 0.527 | 0.11 | 0.951 | 0.931 | 1.76 | 1.28 | -1.25 (inactive) | 0.574 | 0.167 | 1.54 | 1.19 (inactive) | 0.485 (inactive) | 8.14 (active) | 3.36 | -0.81 (inactive) | 0.0137 | 1.75 | 1.08 | -0.0531
6 | CC(C)(C)OC(=O)CC[C@]1(C(=O)N2CCCCC2)N=C(c2ccc(OCCCO)cc2)O[C@H]1c1ccccc1CN=[N+]=[N-] | -0.193 | 1.29 | 0.347 | 1.14 | 1.65 | 1.89 | 1.38 | -2.88 (inactive) | 0.821 | -0.574 | 1.54 | -4.42 (inactive) | -0.736 (inactive) | -0.279 (inactive) | 3.67 | 2.1 (inactive) | 0.694 | 0.743 | 1.05 | 0.314
7 | CC(C)c1ccc(NN2C(C(O)c3cccs3)C=CC3C(=O)N(c4ccccc4)C(=O)C32)cc1 (stereo not given) | 0.222 | -0.14 | 0.117 | 0.353 | 1.66 | 1.54 | 1.19 | -1.87 (inactive) | 0.979 | 0.122 | 1.54 | 0.354 (inactive) | 0.758 (inactive) | 0.331 (inactive) | 3.36 | -1.14 (inactive) | 0.453 | -0.0307 | 1.06 | 0.08
8 | C=CCC(OC(C)=O)[C@@H]1[C@@H](N(Cc2cc3ccccc3o2)C(=O)Cc2ccc(OC)cc2)c2cc(OCCCO)ccc2N1C(=O)c1ccc(-c2ccccc2)cc1 (stereo not given in full) | 0.378 | 0.459 | -0.0601 | -0.204 | -0.4 | -0.294 | -0.529 | -0.199 (inactive) | 0.182 | 0.251 | -0.427 | 0.0801 (inactive) | -0.709 (inactive) | 0.714 (inactive) | 0.238 | 1.53 (inactive) | 0.0689 | -0.624 | -1.09 | -0.127
9 | CC(C)C[C@@H]1NC(=O)[C@@H]2C[C@H](C(=O)NCc3ccc(F)cc3)[C@H](c3ccc(O)cc3)N2C1=O | 0.454 | 0.0392 | -0.017 | 0.0187 | 0.245 | 0.346 | 1.16 | -0.331 (inactive) | -0.512 | -0.201 | 1.43 | -0.472 (inactive) | -0.352 (inactive) | -0.427 (inactive) | 2.96 | 0.549 (inactive) | 0.0137 | 0.479 | 0.365 | -0.178
10 | COCCCNC(=O)[C@@]1(Cc2ccccc2I)c2ccccc2C(=O)N(Cc2ccccc2Cl)[C@H]1c1ccc(CO)cc1 | -0.196 | 0.229 | -0.0686 | 0.293 | 0.153 | 1.3 | 1.13 | -1.21 (inactive) | -0.211 | -0.156 | 0.34 | -2.1 (inactive) | -0.477 (inactive) | -0.905 (inactive) | 2.37 | -0.162 (inactive) | 0.0842 | 0.323 | 0.344 | -0.0429
